The list is not random: actives were taken first. Their share in the collection is about 6%.
D3 ag: qHTS of D3 Dopamine Receptor Agonist: qHTS | D3R DiscoveRx beta-arrestin cells, luminescence, 90 min | AID 652048, 2013 | max activation, % | 410,000 compounds, 0.58% hits | D(3) dopamine receptor (Homo sapiens), P35462; in the data active means max activation above about 30%; further: 0% is about no effect
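Agonist mode: compounds and dopamine controls were applied to plated cells for 90 min at 37 degrees C after an overnight attachment at 1500 cells/well. Luminescent read-out followed 30 - 60 minutes at room temperature with DiscoveRx detection reagent.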
D1 antag: Antagonist of Human D 1 Dopamine Receptor: qHTS; D(1A) dopamine receptor (Homo sapiens), P21728; HEK293 TREx D1 cells, calcium flux, dopamine EC80; stronger effect = lower value; activity change, negative = inhibition, % at 10 µM; 360,000 compounds, 3.2% hits; AID 504652, 2011; in the data active means activity change below about -30%; further: on the % scale 0 is the no-effect control and ±100 the full control effect
Target sequence (P21728 whole entry, looked up): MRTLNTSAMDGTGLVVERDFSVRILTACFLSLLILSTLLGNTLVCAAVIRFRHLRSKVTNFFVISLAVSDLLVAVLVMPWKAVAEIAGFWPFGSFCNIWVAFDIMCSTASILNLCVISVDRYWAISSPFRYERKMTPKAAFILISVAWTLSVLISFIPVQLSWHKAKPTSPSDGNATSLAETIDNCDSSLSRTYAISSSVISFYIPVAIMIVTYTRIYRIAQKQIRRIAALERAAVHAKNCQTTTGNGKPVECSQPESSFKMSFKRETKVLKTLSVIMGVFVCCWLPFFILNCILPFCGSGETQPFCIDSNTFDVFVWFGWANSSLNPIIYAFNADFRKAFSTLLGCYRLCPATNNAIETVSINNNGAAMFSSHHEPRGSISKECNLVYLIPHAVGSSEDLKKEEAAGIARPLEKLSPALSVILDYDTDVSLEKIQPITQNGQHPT
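Allosteric or orthosteric antagonism assessed as attenuation of the calcium response to EC80 dopamine, added 180 s after compound, in induced HEK293 Trex D1 cells loaded with no-wash calcium dye.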
D1 ag: Allosteric Agonists of the Human D1 Dopamine Receptor: qHTS. D(1A) dopamine receptor (Homo sapiens), P21728. HEK293 T-REx D1 cells, calcium flux, agonist mode. activation, % at 2 µM. 360,000 compounds, 1% hits. AID 504660, 2011; in the data active means activation above about 30%; further: 0% is about no effect
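Inducible HEK293 T-REx D1 cells, force-coupled to calcium signalling, were plated at 4000 cells/well with tetracycline and held overnight at 30 C. After no-wash calcium dye loading, compound-evoked calcium rise over 180 s flagged agonists.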
Chronic BCR inh: qHTS Assay to Find Inhibitors of Chronic Active B-Cell Receptor Signaling; ABC-DLBCL IkBa-CBG/CBR reporter, luminescence ratio, 4 h; Potency, µM (titrated, usually from 46.1 µM), without a hit: at the top dose activity change, negative = inhibition, actives largely listed as inhibitors; 340,000 compounds, 0.05% hits; AID 493014, 2011; active means well fitted inhibition curve with a large enough effect in the signal ratio, with a control signal flat, not every such curve was filed as active; inconclusive means small, poorly fitted or top-dose-only effect, or effect the other way, or a change in a side signal; the % refers to the signal ratio;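 further: potency means the concentration at half of the fitted maximal effect; plate controls were basal doxycycline-induced cells for no effect and cells given 10 µM MG132 for full effect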
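TMD8 ABC-DLBCL cells carrying doxycycline-inducible green luciferase fused to IkappaBalpha plus unfused red luciferase were exposed to compounds (up to 46 uM) for 4 hrs at 37C. Activity came from the overlap-corrected green/red luminescence ratio.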
D1 PAM: Potentiators of Human D1 Dopamine Receptor: qHTS. D(1A) dopamine receptor (Homo sapiens), P21728. HEK293 TREx D1 cells, calcium flux, dopamine EC20 potentiation. potentiation, % at 10 µM. 360,000 compounds, 0.036% hits. AID 504651, 2011; in the data active means potentiation above about 30%; further: 0% is about no effect
DRD3 antagonist: qHTS of D3 Dopamine Receptor Antagonist: qHTS; D(3) dopamine receptor (Homo sapiens), P35462; D3R cells, DiscoveRx beta-arrestin luminescence, antagonist mode; stronger effect = lower value; max response, negative = inhibition, %; 360,000 compounds, 2.5% hits; in the data active means max response below about -50%; inconclusive means no clear call, values can overlap the other calls; further: on the % scale 0 is the no-effect control and ±100 the full control effect
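Cells plated overnight at 1500 cells/well, then exposed to library compounds with dopamine controls for 90 minutes at 37 degrees C. DiscoveRx reagent added for 30–60 minutes at room temperature; luminescence read, quantitative HTS format.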
* hit, by the source's call; ? = inconclusive; / = not tested or not shown.

SMILES	D3 ag	D1 antag	D1 ag	Chronic BCR inh	D1 PAM	DRD3 antagonist
Cc1nn(-c2ccc(C(=O)O)cc2)c(C)c1Cl	5	11	3	?	0	14
COc1cc(NC(=O)CCS(=O)(=O)c2ccc3c(c2)CC(=O)N3C)cc(OC)c1OC	-16	-77*	5	/	-5	/
COc1cc(C(=O)Nc2cccc(-c3nc4cc(C)cc(C)c4o3)c2)cc(OC)c1OC	52*	-4	3	4%	-8	41
CCOc1ccc(NC(=O)CN(C)C(=O)C2CC2C)cc1OCC (stereo not given)	12	2	3	0%	-4	-8
CCOC(=O)C1CCCN(c2nc3ccccc3nc2C(C#N)C(=O)NCc2ccccc2)C1 (stereo not given)	6	-3	33*	24%	-9	-2
CC(C)NC(=O)N1[C@H](c2cccs2)[C@@H](C)C(=O)[C@@H](C)[C@@H]1c1cccs1	0	18	-1	/	2	/
Cc1ccc(NC(=O)/C(C#N)=C/c2cc(C)n(-c3ccc(F)cc3)c2C)cc1C	6	3	1	/	0	/
CCOC(=O)[C@H](CS)NCCN[C@@H](CS)C(=O)OCC	0	/	/	/	/	/
CCc1[nH]nc2c1C(c1cccnc1)C(C#N)=C(N)O2 (stereo not given)	-2	-6	0	/	2	-21
Nc1ccc(Oc2ccc3nc(-c4ccccc4)c(-c4ccccc4)nc3c2)cc1	-4	2	1	-1%	3	-15
COc1ccc(CC(C)N2CCN(Cc3ccccc3)CC2)c(OC)c1 (stereo not given)	-39	-11	2	-3%	-9	-84*
O=C(CSc1oc(-c2ccco2)nc1S(=O)(=O)c1ccc(Br)cc1)c1ccc(Cl)cc1	9	-8	1	/	0	/
COc1ccc(/C=C(/C#N)c2nc(-c3ccc(-c4ccccc4)cc3)cs2)cc1OC	9	40	9	/	-2	/
Cc1ccc(Cc2c(C3CCCCC3)nc3c4ccccc4ccn23)cc1	-13	/	/	/	/	-4
CC(=O)c1ccc(N2CCN(C(=O)Nc3cn(CC(C)C)c(=O)c4ccccc34)CC2)cc1	5	-5	0	/	-5	/
N#C/C(=C\c1cc(Br)c(O)c(Br)c1)c1nc2ccccc2c(=O)[nH]1	-11	13	171*	/	12	/
CC(=O)c1cccc(N=Nc2c(-c3ccccc3)[nH]n(-c3ccccc3)c2=O)c1	0	-31*	0	10%	0	-21
CCN(C(=O)C1CCC(CNS(=O)(=O)c2cccc3nsnc23)CC1)c1cccc(C)c1 (stereo not given)	3	-7	5	/	3	/
CCC(C)NC(=S)N1CCN(C(c2ccccc2)c2ccccc2)CC1 (stereo not given)	4	-31*	0	2%	-4	5
COc1ccc(C(=O)NNC(=O)c2ccc3ccccc3c2O)cc1	10	-2	2	-4%	-1	4
Cc1[nH]c2ccccc2c1C(=O)CSc1nc2ncc(Cl)cc2[nH]1	-9	11	0	4%	-3	-61*
NCCC(=O)NCCc1cnc[nH]1	-53	24	-1	-1%	-5	-6
O=C1NC(=S)N/C1=C/c1cc([N+](=O)[O-])ccc1N1CCOCC1	4	18	1	?	0	-1
Cc1ccc2c(C)nc(NC3=NCN(CCc4ccccc4)CN3)nc2c1	/	-43*	5	?	-5	/
Cc1ccc(-c2nc3cccnc3s2)cc1NC(=O)C(C)C	-15	27	30*	/	1	/
SMILES	D3 ag	D1 antag	D1 ag	Chronic BCR inh	D1 PAM	DRD3 antagonist
COc1ccccc1N1CCN(C(c2cc3ccc(C)cc3[nH]c2=O)c2nnnn2C2CCCC2)CC1 (stereo not given)	-9	10	1	-1%	-4	-70*
CCOC(=O)c1c(NC(=O)c2ccc(OCC)c(Br)c2)sc2c1CCCC2	1	6	0	/	-2	/
COc1ccc(NC(=O)c2oc3ccc(S(=O)(=O)N4CCC5(CC4)OCCO5)cc3c2C)cc1Cl	24	-28	-2	-2%	-3	/
O=C(c1c(F)cccc1F)N1CCN(CCOc2ccccc2)CC1	9	-2	1	-3%	6	?
O=C(NCC(c1ccco1)N1CCCCC1)c1cc2c(s1)CCCC2 (stereo not given)	-24	10	-1	6%	-3	-75*
CC(=O)c1ccc(NC(=S)NC(=O)Cc2ccc(Cl)cc2)cc1	8	-1	41*	?	3	-13
COc1cc(CN(C(=O)c2ccc(C)cc2)C2CCS(=O)(=O)C2)cc(OC)c1OC (stereo not given)	3	-30*	0	/	-2	/
CN(C)c1ccc(C(=S)N2CCN(c3ccc([N+](=O)[O-])cc3)CC2)cc1	-8	-32*	1	-10%	-4	-23
Cc1ccc(NC(=O)c2ccc(Nc3c([N+](=O)[O-])cc([N+](=O)[O-])cc3[N+](=O)[O-])cc2)cc1	-16	-26	15	?	0	-77*
Cc1ccc(S(=O)(=O)NCCCN2CCCC2)cc1	-17	5	1	-1%	2	-53*
COc1ccc(-n2ncc(C(C)NS(=O)(=O)c3cccs3)c2C)cc1 (stereo not given)	-2	0	3	1%	-2	-76*
OC(CNC1Cc2ccccc2C1)COc1ccc(F)cc1 (stereo not given)	-29	-14	23	7%	-10	-64*
O=C1N[C@@H](Cc2ccccc2)C(=O)N2CCC[C@@H]12	-7	11	6	2%	-2	-16
CCC(=O)Nc1nc(-c2ccc3c(c2)CC(C)N3S(C)(=O)=O)cs1 (stereo not given)	17	-18	2	?	-2	3
O=C(C[C@H]1C/C=C\C[C@H](Cc2ccc(F)cc2)C(=O)O[C@@H](c2ccccc2)CNC1=O)N[C@H](CO)Cc1ccccc1	43*	/	/	1%	/	20
COc1cc(OC)c(NC(=O)Cn2c(=O)cc(C(F)(F)F)c3c(C)nn(C)c32)cc1Cl	1	-20	0	/	-5	/
COc1ccc(NC(=O)Nc2cccc3c2O[C@H](CN(C)C(=O)Nc2ccc(OC)cc2)[C@@H](C)CN([C@H](C)CO)C3=O)cc1	33*	/	/	1%	/	65
CCOc1cc(C(=O)N(Cc2nc(-c3ccc(C)cc3)no2)C(C)C)cc(OCC)c1OCC	-13	-35*	19	/	1	/
CNc1cncc(-c2cccnc2)n1	2	/	/	/	/	8
